# Tested on: HL-1
# Experiment: cardiomyocyte survival under oxidative or metabolic stress – cell-based, panel, H9c2 and HL-1, ATP luminescence, set 2, SAR follow-up (AID 651871);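 note: cells exposed to stressor for 2 h before ATP readout; reference of the scale not given here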
# Details: H9c2/HL-1 cardiomyocytes, 2-deoxyglucose stress, with 2-deoxyglucose, run 12, at 19.8 µM (top of the series)
smiles,measurement,value
COc1ccc2c(c1OC)C(=O)N1c3ccccc3C(=O)N(Cc3cccc(Cl)c3Cl)C21 (stereo unspecified),activity (protection/inhibition),51%

# From PubChem BioAssay AID651871 (Sanford-Burnham Center for Chemical Genomics, 2012)
